Source: PubChem BioAssay (NCATS)
Inconclusive results are not listed. Entries that show only a call come without a potency. Activity calls are given as the source filed them. Unless noted, calls follow the shape of the dose curve; as a rule, active = well fitted curve in the direction sought with a large enough effect; inconclusive = small, poorly fitted or top-dose-only effect, or another doubt; inactive = no such curve, though single readings can be large; an effect the other way counts as inactive or inconclusive.

Tests used:
[1] = molecular target: DNA repair nuclease/redox regulator APEX1 (Homo sapiens) (UniProt P27695); experiment: qHTS Validation Assay for Inhibitors of the Human Apurinic/apyrimidinic Endonuclease 1 (APE1) (AID 1705; also: potency is read from the fitted curve at half-maximal effect)
How it was run: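 Human APE1 was preincubated with compound for 15 min at room temperature, then 50 nM (final) THF-abasic double-stranded DNA substrate bearing 5'-TAMRA and 3'-BHQ-2 was added. Incision-driven fluorescence rise (ex 525/em 598 nm) was read kinetically.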

[2] = Counterscreen for APE1 Inhibitors: Fluorescent Dye Displacement Validation Assay (AID 1707); also: potency is read from the fitted curve at half-maximal effect
How it was run: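 Assay buffer: Tris-HCl pH7.5 with 50mM NaCl, 2 mM MgCl2, 0.01% Tween-20. Dye 250 nM, duplex 50 nM final. Readout: decrease in ThO endpoint fluorescence, 480 nm excitation, 540 nm emission.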

[3] = qHTS for differential inhibitors of proliferation of Plasmodium falciparum line 7G8 (AID 1815);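 also: parasite growth measured after three days of incubation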; also: potency is read from the fitted curve at half-maximal effect
[4] = qHTS for differential inhibitors of proliferation of Plasmodium falciparum line GB4 (AID 1816); conditions: Potency: Plasmodium falciparum GB4 proliferation inhibition;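 also: parasite growth measured after 72 h incubation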; also: potency is read from the fitted curve at half-maximal effect
[5] = qHTS for differential inhibitors of proliferation of Plasmodium falciparum line 3D7 (AID 1876); also: potency is read from the fitted curve at half-maximal effect
[6] = qHTS for differential inhibitors of proliferation of Plasmodium falciparum line D10 (AID 1877);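 also: parasites grown with compound for 72 h before DNA staining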; also: potency is read from the fitted curve at half-maximal effect
[7] = qHTS for differential inhibitors of proliferation of Plasmodium falciparum line Dd2 (AID 1882); conditions: Potency: Plasmodium falciparum Dd2 proliferation inhibition; also: nearly all actives have a fitted effect of over 65% in size; also: potency is read from the fitted curve at half-maximal effect
How it was run: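 SYBR Green I DNA fluorescence read-out, ex 485/em 535 nm. Signals were normalized to 0.29 uM artemisinin and DMSO wells, then corrected using vehicle-only plates flanking each stack. Parasite growth ran 72 h in erythrocytes before lysis.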

[8] = qHTS for differential inhibitors of proliferation of Plasmodium falciparum line W2 (AID 1883); conditions: Potency: Plasmodium falciparum W2 proliferation inhibition;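 also: parasites grown with compound for 72 h before lysis and staining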; also: potency is read from the fitted curve at half-maximal effect
[9] = qHTS for differential inhibitors of proliferation of Plasmodium falciparum line HB3 (AID 1886); conditions: Potency: Plasmodium falciparum HB3 proliferation inhibition;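 also: parasites grown with compound for 72 h before SYBR Green readout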; also: potency is read from the fitted curve at half-maximal effect
[10] = qHTS Assay for Modulators of Human Peripheral Myelin Protein 22 (PMP22) Expression/Activity (AID 1967; active = well fitted curve in the direction sought with a large enough effect in the signal ratio; the % refers to the signal ratio)
How it was run: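 MSC80 mouse Schwann cells stably carrying Pmp22 promoter–green click beetle luciferase plus EF-alpha–red luciferase control were dosed for 24h at 37 °C. Dual-colour luminescence was filter-overlap corrected; %Activity came from green/red ratio versus untreated cells.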

[11] = molecular target: Ferritin light chain (Equus caballus) (UniProt P02791); experiment: qHTS Validation Assay for Identification of Novel General Anesthetics (AID 2323); also: series mostly up to about 77 µM
How it was run: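 Competitive displacement of profluorescent 1-aminoanthracene (1-AMA, 50% saturated solution in PBS) from 10 uM horse-spleen apoferritin. Compounds incubated 10 min at room temperature; fluorescence read at 380 nm excitation/535 nm emission, normalized to free 1-AMA and complex, fitted with four-parameter Hill equation.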

[12] = molecular target: ATP-dependent DNA helicase Q1 (Homo sapiens) (UniProt P46063); experiment: qHTS Validation Assay for Inhibitors of RecQ-Like Dna Helicase 1 (RECQ1) (AID 2353)
How it was run: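 50 nM RECQ1T1 preincubated 15 min with compound in Tris pH 8.0 buffer with MgCl2, DTT, Tween-20 and 2.5 ug/ml poly(dI-dC); started with 200 nM TAMRA/BHQ-2 forked duplex and 2 mM ATP. Unwinding read as fluorescence (525/598 nm), two reads 2 h apart.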

[13] = molecular target: RecQ-like DNA helicase BLM (Homo sapiens) (UniProt P54132); experiment: qHTS Validation Assay for Inhibitors of Bloom's syndrome helicase (BLM) (AID 2364); also: potency is read from the fitted curve at half-maximal effect
How it was run: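 50 nM BLM preincubated 15 min at room temperature with compound in pH 8.0 Tris buffer containing 2.5 ug/ml poly(dI-dC); started with 200 nM TAMRA/BHQ-2 forked duplex and 2 mM ATP (final). Unwinding read as TAMRA fluorescence increase, two reads 2 h apart.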

[14] = Cytometric Cell-Based qHTS for Inhibitors of the mTORC1 Signaling Pathway in MEF (Tsc2-/-, p53-/-) Cells (AID 2660);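 also: percent of cells above a phospho-rpS6 to PI ratio cutoff in each well; series mostly up to about 38 µM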
How it was run: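 Cells are plated, treated with compound for 24 hrs at 37 degree Celsius, then fixed, blocked and immunostained for phospho-rpS6 Ser235/236. Propidium iodide counterstain follows. Per-well % positive cells is derived from the PI-normalized phospho-S6 signal.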

[15] = High Content Imaging Cell-Based qHTS for Inhibitors of the mTORC1 Signaling Pathway in MEF Cells (AID 2667); also: potency is read from the fitted curve at half-maximal effect
How it was run: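 WT MEFs (Tsc2-/-, p53-/- re-expressing Tsc2), in DMEM + 10% FBS, were treated with compound for 24 h at 37 C. Cells were then fixed and stained for phospho-rpS6 Ser235/236 with propidium iodide as cell count. Values are % positive cells, with thresholds set against rapamycin-treated cells.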

[16] = Validation screen for inhibitors of Lassa infection (AID 463096; calls by dose curve; also: potency is read from the fitted curve at half-maximal effect)
[17] = Cytometry Cell-Based qHTS for Inhibitors of the mTORC1 Signaling Pathway in MEF cells (AID 2668);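 also: Tsc2-/- p53-/- mouse embryonic fibroblasts stably re-expressing wild-type Tsc2; percent cells positive for phospho-rpS6 Ser235/236 relative to propidium iodide stain; series mostly up to about 38 µM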
How it was run: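 WT MEFs (Tsc2-/-, p53-/- stably re-expressing WT Tsc2) in DMEM + 10% FBS received compounds 24 hrs after plating, for 24 hrs at 37 degree Celsius. Fixed cells stained with Alexa-488 anti-phospho-rpS6 Ser235/236 and propidium iodide; laser-scanning cytometry read-out.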

[18] = molecular target: Endonuclease 4 (Escherichia coli (strain K12)) (UniProt P0A6C1); experiment: Counterscreen for APE1 Inhibitors: qHTS Validation Assay for Inhibitors of Endonuclease IV (AID 1708)
How it was run: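 Cleavage of a quenched abasic-site DNA duplex (50 nM, 5'-TAMRA, 3'-BHQ-2) by 2 nM enzyme is followed as fluorescence increase. Compounds are preincubated with enzyme 15 min at room temperature before substrate addition.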

[19] = High Content Imaging Cell-Based qHTS for Inhibitors of the mTORC1 Signaling Pathway in MEF (Tsc2-/-, p53-/-) Cells (AID 2666);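 also: percent of cells scored positive for phospho-rpS6 Ser235/236 immunostaining by imaging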
How it was run: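 Phospho-rpS6 (Ser235/236) immunofluorescence, normalized and scored as % positive cells using rapamycin and DMSO controls, was read in empty-vector Tsc2-/-, p53-/- MEFs after 24 h compound exposure at 37 C; propidium iodide counted cells.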

Sequence of RecQ-like DNA helicase BLM (Homo sapiens) (P54132 whole entry, looked up): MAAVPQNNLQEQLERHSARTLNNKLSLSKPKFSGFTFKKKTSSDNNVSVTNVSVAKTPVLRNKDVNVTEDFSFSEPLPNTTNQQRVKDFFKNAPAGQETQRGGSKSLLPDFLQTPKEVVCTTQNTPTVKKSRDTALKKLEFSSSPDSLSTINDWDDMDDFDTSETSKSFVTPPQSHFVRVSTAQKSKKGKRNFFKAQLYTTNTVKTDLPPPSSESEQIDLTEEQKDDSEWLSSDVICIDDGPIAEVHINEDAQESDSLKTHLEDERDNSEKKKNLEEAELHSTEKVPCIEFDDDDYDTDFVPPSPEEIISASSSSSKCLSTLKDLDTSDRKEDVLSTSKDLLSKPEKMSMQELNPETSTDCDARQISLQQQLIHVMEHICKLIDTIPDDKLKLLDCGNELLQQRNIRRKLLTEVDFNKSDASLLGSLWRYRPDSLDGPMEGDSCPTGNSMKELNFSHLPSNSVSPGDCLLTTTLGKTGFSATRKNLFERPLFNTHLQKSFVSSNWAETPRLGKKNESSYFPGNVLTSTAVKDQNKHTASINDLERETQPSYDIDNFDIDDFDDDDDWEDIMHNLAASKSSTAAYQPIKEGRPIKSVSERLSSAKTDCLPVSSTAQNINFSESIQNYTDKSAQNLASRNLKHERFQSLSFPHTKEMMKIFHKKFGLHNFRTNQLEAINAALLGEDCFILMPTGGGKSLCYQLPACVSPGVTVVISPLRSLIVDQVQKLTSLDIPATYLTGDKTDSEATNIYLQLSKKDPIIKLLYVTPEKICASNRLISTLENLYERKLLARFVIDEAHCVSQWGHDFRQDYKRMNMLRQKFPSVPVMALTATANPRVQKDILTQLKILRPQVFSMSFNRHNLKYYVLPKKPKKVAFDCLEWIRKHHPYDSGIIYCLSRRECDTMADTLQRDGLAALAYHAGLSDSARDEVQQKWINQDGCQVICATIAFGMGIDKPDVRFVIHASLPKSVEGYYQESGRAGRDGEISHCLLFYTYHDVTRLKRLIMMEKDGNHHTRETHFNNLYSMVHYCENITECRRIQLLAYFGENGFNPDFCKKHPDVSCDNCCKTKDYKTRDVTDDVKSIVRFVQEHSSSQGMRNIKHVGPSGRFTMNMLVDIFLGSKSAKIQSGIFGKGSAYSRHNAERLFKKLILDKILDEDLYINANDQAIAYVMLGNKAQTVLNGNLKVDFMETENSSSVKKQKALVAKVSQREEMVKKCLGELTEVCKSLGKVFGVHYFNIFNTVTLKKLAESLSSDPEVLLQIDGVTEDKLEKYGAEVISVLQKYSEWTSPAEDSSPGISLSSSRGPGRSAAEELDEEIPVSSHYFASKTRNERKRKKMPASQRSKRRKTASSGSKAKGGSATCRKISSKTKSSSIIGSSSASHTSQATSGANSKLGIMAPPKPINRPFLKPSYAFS
Sequence of DNA repair nuclease/redox regulator APEX1 (Homo sapiens) (P27695 whole entry, looked up): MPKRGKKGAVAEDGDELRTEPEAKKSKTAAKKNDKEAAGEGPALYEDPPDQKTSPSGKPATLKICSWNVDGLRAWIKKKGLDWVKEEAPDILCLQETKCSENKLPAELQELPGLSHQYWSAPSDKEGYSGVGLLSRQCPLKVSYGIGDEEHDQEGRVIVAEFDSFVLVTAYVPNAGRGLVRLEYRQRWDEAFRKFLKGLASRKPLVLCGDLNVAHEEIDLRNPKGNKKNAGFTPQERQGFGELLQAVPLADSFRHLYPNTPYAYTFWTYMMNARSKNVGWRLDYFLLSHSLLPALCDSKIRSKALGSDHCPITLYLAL
Sequence of Ferritin light chain (Equus caballus) (P02791 2-175 limits assumed): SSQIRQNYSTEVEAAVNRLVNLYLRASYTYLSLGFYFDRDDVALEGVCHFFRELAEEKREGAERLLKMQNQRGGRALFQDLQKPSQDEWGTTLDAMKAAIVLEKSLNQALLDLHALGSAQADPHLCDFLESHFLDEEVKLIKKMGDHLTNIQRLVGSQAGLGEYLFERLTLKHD
Sequence of ATP-dependent DNA helicase Q1 (Homo sapiens) (P46063 whole entry, looked up): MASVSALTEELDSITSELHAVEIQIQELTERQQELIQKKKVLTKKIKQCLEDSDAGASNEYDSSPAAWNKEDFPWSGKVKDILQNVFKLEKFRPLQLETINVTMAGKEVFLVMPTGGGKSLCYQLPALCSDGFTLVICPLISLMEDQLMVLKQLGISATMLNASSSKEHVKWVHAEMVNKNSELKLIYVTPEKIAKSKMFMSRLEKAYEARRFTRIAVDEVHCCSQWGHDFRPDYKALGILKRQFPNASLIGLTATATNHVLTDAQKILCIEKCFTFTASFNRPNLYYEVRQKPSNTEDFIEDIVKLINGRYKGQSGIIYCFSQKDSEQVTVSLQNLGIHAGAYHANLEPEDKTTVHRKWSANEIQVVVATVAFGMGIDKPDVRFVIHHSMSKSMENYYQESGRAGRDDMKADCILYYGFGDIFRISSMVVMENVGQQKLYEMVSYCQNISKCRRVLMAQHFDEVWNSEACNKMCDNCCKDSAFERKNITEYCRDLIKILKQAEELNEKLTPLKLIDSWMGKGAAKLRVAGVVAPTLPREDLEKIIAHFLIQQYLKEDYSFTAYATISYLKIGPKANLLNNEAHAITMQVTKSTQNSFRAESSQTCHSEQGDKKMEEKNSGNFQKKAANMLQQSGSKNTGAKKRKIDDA

SMILES	Potency [1]	Potency [2]	Potency [3]	Potency [4]	Potency [5]	Potency [6]	Potency [7]	Potency [8]	Potency [9]	outcome [10]	outcome [11]	outcome [12]	Potency [13]	Potency [14]	Potency [15]	Potency [16]	Potency [17]	Potency [18]	Potency [19]
Cn1cnc(CCN)c1	inactive	inactive	inactive	inactive	inactive	inactive	inactive	inactive	inactive	inactive	inactive	inactive	inactive	inactive	inactive	inactive	–	–	–
CNCCc1c[nH]c2ccc(O)cc12	inactive	inactive	inactive	inactive	inactive	inactive	inactive	inactive	inactive	inactive	inactive	inactive	–	inactive	inactive	inactive	inactive	–	–
NC(=NCCC[C@H](N)C(=O)O)N[N+](=O)[O-]	inactive	inactive	inactive	inactive	inactive	inactive	inactive	inactive	inactive	–	inactive	inactive	–	inactive	inactive	inactive	inactive	–	–
C[C@@H]1O[C@H](C[N+](C)(C)C)C[C@H]1O	inactive	inactive	inactive	inactive	inactive	inactive	inactive	inactive	inactive	inactive	inactive	inactive	inactive	inactive	inactive	inactive	inactive	–	–
O=C(Cc1ccc(Cl)c(Cl)c1)N1CCCCC1CN1CCCC1 (configuration not stated)	inactive	inactive	5.01 µM (active)	–	12.6 µM (active)	–	7.94 µM (active)	2 µM (active)	–	–	inactive	inactive	–	inactive	inactive	inactive	inactive	inactive	–
O=C(O)CC[N+](=O)[O-]	inactive	inactive	inactive	inactive	inactive	inactive	inactive	inactive	inactive	inactive	inactive	inactive	–	inactive	inactive	inactive	inactive	–	–
C[N+]1(C)C2CCC1CC(OC(=O)C(CO)c1ccccc1)C2 (configuration not stated)	inactive	inactive	inactive	inactive	inactive	inactive	inactive	inactive	inactive	inactive	inactive	inactive	inactive	inactive	inactive	inactive	inactive	–	–
c1ccc(CCCN2CCN(CCOC(c3ccccc3)c3ccccc3)CC2)cc1	inactive	inactive	4.47 µM (active)	7.08 µM (active)	11.2 µM (active)	10 µM (active)	8.91 µM (active)	3.16 µM (active)	7.94 µM (active)	–	–	inactive	–	inactive	–	–	–	–	–
NCc1cc(=O)[nH]o1	inactive	inactive	inactive	inactive	inactive	inactive	inactive	inactive	inactive	inactive	inactive	inactive	inactive	inactive	inactive	inactive	inactive	–	–
CS(=N)(=O)CC[C@H](N)C(=O)O (some centres not stated)	inactive	inactive	inactive	inactive	inactive	inactive	inactive	inactive	inactive	–	inactive	inactive	inactive	inactive	inactive	inactive	inactive	–	–
C[N+](C)(C)CC(=O)O	inactive	inactive	inactive	inactive	inactive	inactive	inactive	inactive	inactive	inactive	inactive	inactive	inactive	–	–	inactive	–	–	–
NC1CC1c1ccccc1 (configuration not stated)	inactive	inactive	10 µM (active)	10 µM (active)	–	–	inactive	10 µM (active)	10 µM (active)	–	–	inactive	–	inactive	inactive	inactive	inactive	–	inactive
CC(C)NC(C)Cc1ccc(I)cc1 (configuration not stated)	39.8 µM (active)	inactive	10 µM (active)	11.2 µM (active)	–	–	–	7.08 µM (active)	–	–	inactive	inactive	inactive	inactive	inactive	inactive	inactive	–	–
O=C(O)[C@@H]1CCN1	inactive	inactive	inactive	inactive	inactive	inactive	inactive	inactive	inactive	inactive	inactive	inactive	–	inactive	inactive	inactive	inactive	inactive	inactive
CN1C2CCC1CC(OC(=O)c1cc(Cl)cc(Cl)c1)C2 (configuration not stated)	inactive	inactive	6.31 µM (active)	12.6 µM (active)	10 µM (active)	–	inactive	8.91 µM (active)	–	–	inactive	inactive	inactive	inactive	inactive	inactive	–	–	–
NC(N)=NOCCC(N)C(=O)O (configuration not stated)	inactive	inactive	inactive	inactive	inactive	inactive	inactive	inactive	inactive	inactive	inactive	inactive	–	inactive	inactive	inactive	inactive	–	–

SMILES	Potency [1]	Potency [2]	Potency [3]	Potency [4]	Potency [5]	Potency [6]	Potency [7]	Potency [8]	Potency [9]	outcome [10]	outcome [11]	outcome [12]	Potency [13]	Potency [14]	Potency [15]	Potency [16]	Potency [17]	Potency [18]	Potency [19]
CCCCc1ccc(C(=O)O)nc1	inactive	inactive	inactive	inactive	–	inactive	inactive	–	–	–	inactive	inactive	–	inactive	inactive	inactive	inactive	–	–
COc1cc(C(O)CN)ccc1O (configuration not stated)	inactive	inactive	inactive	inactive	inactive	inactive	inactive	inactive	inactive	–	inactive	inactive	–	inactive	inactive	inactive	inactive	–	–
O=C1CCCN1CC#CCN1CCCC1	inactive	inactive	inactive	inactive	inactive	inactive	inactive	inactive	inactive	inactive	inactive	inactive	–	inactive	inactive	inactive	inactive	inactive	–
NC(CCP(=O)(O)O)C(=O)O (configuration not stated)	inactive	inactive	inactive	inactive	inactive	inactive	inactive	inactive	inactive	inactive	inactive	inactive	inactive	inactive	inactive	inactive	inactive	–	inactive
c1ccc2sc(C3(N4CCCCC4)CCCCC3)cc2c1	inactive	inactive	10 µM (active)	11.2 µM (active)	11.2 µM (active)	10 µM (active)	–	7.94 µM (active)	11.2 µM (active)	–	inactive	inactive	inactive	inactive	inactive	inactive	inactive	–	–
Clc1ccc(C(c2ccc(Cl)cc2)n2cc[n+](CC(OCc3ccc(Cl)cc3Cl)c3ccc(Cl)cc3Cl)c2)cc1 (configuration not stated)	inactive	inactive	7.94 µM (active)	7.08 µM (active)	3.55 µM (active)	7.08 µM (active)	–	3.98 µM (active)	4.47 µM (active)	–	–	–	28.2 µM (active)	–	–	11.2 µM (active)	–	–	–
COc1ccc2c(c[n+](C)c3c4cc5c(cc4ccc23)OCO5)c1OC	inactive	14.1 µM (active)	14.1 µM (active)	14.1 µM (active)	–	–	11.2 µM (active)	12.6 µM (active)	–	–	inactive	inactive	–	–	inactive	10 µM (active)	inactive	–	inactive
Cc1nc(-c2ccc(-c3ccc(C(=O)N4CCc5cc6c(cc54)C4(CCN(C)CC4)CO6)cc3)c(C)c2)no1	inactive	inactive	5.01 µM (active)	11.2 µM (active)	12.6 µM (active)	11.2 µM (active)	8.91 µM (active)	10 µM (active)	11.2 µM (active)	–	–	–	inactive	–	–	10 µM (active)	–	–	–
C[C@]12CCC3C(CC[C@H]4C[C@H](O)CC[C@]34C)C1CC[C@@H]2C(=O)CO (some centres not stated)	inactive	inactive	7.94 µM (active)	14.1 µM (active)	–	8.91 µM (active)	–	10 µM (active)	–	–	inactive	inactive	inactive	inactive	inactive	inactive	inactive	–	–
CC[C@@]1(O)C(=O)OCc2c1cc1n(c2=O)Cc2cc3ccccc3nc2-1	inactive	inactive	1.41 µM (active)	0.794 µM (active)	0.794 µM (active)	1.12 µM (active)	1 µM (active)	0.794 µM (active)	0.794 µM (active)	–	–	inactive	–	inactive	104 nM (active)	–	–	–	inactive
CCCN(CCC)C1CCc2ccc(O)cc2C1 (configuration not stated)	inactive	inactive	8.91 µM (active)	11.2 µM (active)	–	10 µM (active)	–	7.94 µM (active)	11.2 µM (active)	inactive	inactive	inactive	inactive	inactive	inactive	inactive	inactive	–	–
CC[C@@H]1C(=O)OC[C@@H]1Cc1cncn1C	inactive	inactive	inactive	inactive	inactive	inactive	inactive	–	inactive	inactive	inactive	inactive	inactive	–	–	inactive	–	–	–
NCCc1c[nH]c2ccc(O)cc12	inactive	inactive	inactive	inactive	inactive	inactive	inactive	inactive	inactive	inactive	inactive	inactive	inactive	inactive	inactive	inactive	inactive	–	inactive
CCCN(CCC)[C@@H]1CCc2ccc(O)cc2C1	inactive	inactive	8.91 µM (active)	14.1 µM (active)	inactive	inactive	–	11.2 µM (active)	inactive	inactive	inactive	inactive	–	inactive	inactive	inactive	inactive	–	–
O=C(O)Cc1cnc[nH]1	inactive	inactive	inactive	inactive	inactive	inactive	inactive	inactive	inactive	–	inactive	inactive	–	inactive	inactive	inactive	inactive	–	–
